# A number with no mark means an inactive call. How the calls were made is not given here.
# Molecular target: Pantothenate synthetase (Mycobacterium tuberculosis (strain ATCC 25618 / H37Rv)) (UniProt P9WIL5)
# Experiment: Recombinant Mtb pantothenate synthetase (PanC) inhibitors, coupled enzyme, confirmatory (AID 375);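 further: 0% = full reaction with vehicle and 100% = no enzyme background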
# Details: coupled enzyme assay; at 10 µM, active compounds read high
# Chain of Pantothenate synthetase (Mycobacterium tuberculosis (strain ATCC 25618 / H37Rv)) (P9WIL5 whole entry, looked up): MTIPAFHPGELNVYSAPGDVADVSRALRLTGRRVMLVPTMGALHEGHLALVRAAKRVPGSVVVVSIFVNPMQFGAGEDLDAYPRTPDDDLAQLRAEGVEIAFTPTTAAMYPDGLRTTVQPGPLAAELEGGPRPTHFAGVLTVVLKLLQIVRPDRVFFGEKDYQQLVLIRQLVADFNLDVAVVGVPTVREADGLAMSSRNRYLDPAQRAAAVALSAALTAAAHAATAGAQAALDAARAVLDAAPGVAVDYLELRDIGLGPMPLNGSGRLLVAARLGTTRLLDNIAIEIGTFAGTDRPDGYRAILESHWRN
row,SMILES,inhibition [%]
1,CC(=O)Nc1nc(-c2ccc(Cl)cc2)nc(C)c1C(C)=O,0
2,Cc1cc(Oc2ccc(Cl)cc2)nc(-c2ccccc2O)n1,7
3,CCN(CC)CCCNC(=O)c1nn(-c2ccc(OC)cc2OC)c(=O)c2ccccc12,0
4,S=C(N=Nc1ccccc1)NNc1ccccc1,0
5,N/C(Cn1nnc(-c2ccccc2)n1)=N\O,3
6,COc1ccc(-c2noc(CSc3nc4ccccc4c(=O)n3-c3ccccc3)n2)cc1OC,1
7,Cc1cc(-c2ccccc2)nnc1NCCN1CCOCC1,0
8,CCOC(=O)N1CCC(N2C(=O)c3ccccc3C2Nc2cc(Cl)c(OC)cc2OC)CC1 (configuration not stated),0
9,O=C(O)CCCC(=O)Nc1ccc(Br)cc1C(=O)O,0
10,COCCOC(=O)c1cc(C(=O)c2cc(F)ccc2O)coc1=N,2
11,Cc1cc(NS(=O)(=O)Cc2ccccc2)cc(C)c1OCC(=O)N1CCOCC1,4
12,Brc1ccccc1-c1nc(-c2ccccc2)no1,0
13,Cc1nc2ccccn2c1P(=O)(N1CCCCC1)N1CCCCC1,4
14,Cc1cccc(N2C(=O)CC(N(C(=O)c3ccco3)c3cccc(C)c3)C2=O)c1 (configuration not stated),0
15,O=c1c2ccccc2nc(SCc2cn3ccsc3n2)n1-c1ccc(F)cc1,0
16,CC(C)C(NC(=O)c1ccco1)C(=O)NCC(c1ccco1)N1CCCCC1 (configuration not stated),3
17,CCOC(=O)c1sc(NC(=O)CSc2nc3c(cc2C#N)CCC3)c(C#N)c1C,10
